Measured values from PubChem BioAssay (NCI).
About 79,000 compounds went through this panel and 15% of them were active in at least one assay; those are over-represented in the sample as a whole. A number with no mark means an inactive call. Activity calls are given as the source filed them. No stated cut-off is given here; in the data, active means growth inhibition above about 70%; inactive means the rest.

Key:
[1] = NCI Yeast Anticancer Drug Screen. Data for the rad50 strain (AID 155);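 further: 0% = growth of vehicle-only cultures of the same strain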; conditions: S. cerevisiae rad50 strain growth inhibition; at 50.0 µM; hits give high values
Summary of the method: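 Growth of the mutant yeast was measured after compound exposure and referenced to vehicle-treated cultures.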

[2] = NCI Yeast Anticancer Drug Screen. Data for the mec2-1 strain (AID 157); conditions: S. cerevisiae mec2-1 strain, at 50.0 µM, hits give high values
Summary of the method: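 Test agents were screened against the mec2-1 yeast strain, with defined DNA repair or cell cycle alteration. Growth was scored as inhibition against vehicle-only controls.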

[3] = NCI Yeast Anticancer Drug Screen. Data for the sgs1 mgt1 strain (AID 161);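 further: 0% = growth of cultures given vehicle only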; conditions: S. cerevisiae sgs1 mgt1 strain, at 50.0 µM, hits give high values
Summary of the method: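 Genetically altered yeast, compound exposure, growth inhibition relative to vehicle.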

[4] = NCI Yeast Anticancer Drug Screen. Data for the cln2 rad14 strain (AID 165);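 further: 0% = growth equal to vehicle treated cultures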; conditions: S. cerevisiae cln2 rad14 strain, at 50.0 µM, hits give high values
Summary of the method: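 Growth of compound-exposed yeast (cln2 rad14 genotype) measured and expressed as inhibition relative to vehicle.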

[5] = NCI Yeast Anticancer Drug Screen. Data for the bub3 strain (AID 167); conditions: S. cerevisiae bub3 mutant strain, at 50.0 µM, hits give high values
Summary of the method: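 Whole-cell yeast assay. The mutant strain was incubated with compounds, and growth inhibition was determined by comparison with vehicle-treated cells.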

[6] = NCI Yeast Anticancer Drug Screen. Data for the mlh1 rad18 strain (AID 175); conditions: S. cerevisiae mlh1 rad18 strain growth inhibition; at 50.0 µM; hits give high values
Summary of the method: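 In this whole-cell yeast screen, a strain with altered DNA damage repair is challenged with compound, and its growth is measured against matched vehicle-treated controls.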

SMILES	growth inhibition [1]	growth inhibition [2]	growth inhibition [3]	growth inhibition [4]	growth inhibition [5]	growth inhibition [6]
Nc1nnnn1C1CCCCC1	9.3%	3.8%	-4.65%	-8.65%	-11.3%	20.9%
CC1/C(=N\Nc2ccc([N+](=O)[O-])cc2[N+](=O)[O-])CCC2C1(C)CCC1C2(C)CCC2(C)C3CC(C)(C)CCC3(C)CCC12C (configuration not stated)	-5.8%	-9.1%	9.8%	-16.6%	13.2%	6.25%
Nc1nc(N)c2nc(-c3ccc(O)cc3)c(-c3ccc(O)cc3)nc2n1	-15.5%	-4%	0.15%	50.6%	7.9%	-13.6%
O=c1nc2n(cc1/C=C\Br)C1CC(O)C(CO2)O1 (configuration not stated)	-51%	-24.6%	-24.1%	13.3%	-1.5%	-23.6%
CCCCCN(CCCCC)C(=O)C(C)Br (configuration not stated)	-3.6%	-12.9%	12.8%	-12.9%	44.9%	3.1%
CCOC(=O)c1cnc(SC)nc1Nc1ccc(OC)cc1	47.4%	8.55%	7.35%	9.6%	21.2%	50.1%
CC(CO)(CO)Nc1ncnc2ccccc12	-4.5%	-12%	-30.9%	-26.4%	-36.9%	9.7%
O=C(Nc1ccc([N+](=O)[O-])cc1)Nc1nccnn1	5.15%	-13.1%	10.6%	-39.9%	8.4%	-0.8%
O=S(=O)(O)c1ccccc1/C=N\N=C\c1ccccc1S(=O)(=O)O	10.8%	1.85%	11.7%	17.4%	-6.4%	12.8%
CCc1cc2c(c3c1CCCC3)CC1(Cc3ccc(C(=O)OC)cc3C1)C2 (configuration not stated)	3.65%	-11.7%	-16.4%	10.3%	3.15%	-12.4%
O=C1OC(c2ccccc2)=N/C1=C\c1cc2c(cc1Cl)OCO2	4.05%	11.7%	16.1%	-25.3%	-5.7%	20.1%
O=C1OC(c2ccccc2)=N/C1=C\c1cccnc1	12.3%	-3.25%	0%	-10.3%	-5.8%	13.1%
CC(=O)Nc1ccc(S(=O)(=O)N/N=c2/sc3ccccc3n2C)cc1N	-4.6%	-2.7%	-3.8%	15.2%	-8.75%	3.2%
CC(=O)Nc1c(C)n(C)n(-c2ccccc2)c1=O	-2.45%	-12.7%	23.4%	31.1%	17.6%	13.6%
COC(=O)C1(CC(=O)c2ccc(C)cc2)NC(=S)NC(=O)C1C#N (configuration not stated)	-4.7%	-4.8%	-30.1%	-8.65%	-34.6%	-0.85%
Clc1ccccc1C=NC1CCCCC1	-5.1%	-12.2%	-0.3%	-1.15%	-5.85%	-3.1%
FC(F)(c1nn[nH]n1)C(F)(F)C(F)(F)c1nn[nH]n1	-6.8%	-2.6%	-10.8%	-36.2%	-1.05%	-2.95%
Clc1cccc(C2N3CCCCC3[C@@H]3c4[nH]c5ccccc5c4CCN23)c1 (some centres not stated)	-0.75%	-1.85%	-1.95%	3.1%	10.9%	1.7%
COC(=O)c1nc(N)nc(C(=O)OC)c1C(=O)c1ccccn1	-12.1%	-19.2%	1.65%	-20.2%	-11.3%	-1.75%
O=C(O)/C(=C/c1ccccc1)c1ccccc1	-9.3%	-45%	-30.3%	-23.1%	-33.5%	26.8%
c1ccc(B2OB(c3ccccc3CN3CCCC3)OB(c3ccccc3CN3CCCC3)O2)c(CN2CCCC2)c1	21%	4.15%	0.05%	17.1%	0.75%	15.4%
COc1ccc(C(N)C(=O)O)cc1 (configuration not stated)	-17.4%	-9.4%	-6.8%	-21.6%	-12.5%	-10.9%
O=C1c2ccccc2-c2c1cccc2[N+](=O)[O-]	48%	23.9%	9.55%	-62.5%	-18.3%	42.5%
C=C1CC(Cn2cc(C)c(=O)[nH]c2=O)(c2ccc(-c3ccccc3)cc2)OC1=O (configuration not stated)	8.9%	-5.35%	38.6%	37.7%	29.5%	47.1%

SMILES	growth inhibition [1]	growth inhibition [2]	growth inhibition [3]	growth inhibition [4]	growth inhibition [5]	growth inhibition [6]
COc1ccc(-c2nc(SCC(=O)O)n(-c3ccccn3)c2-c2ccc(OC)cc2)cc1	70.7% (active)	66.5%	82.3% (active)	83.7% (active)	42.9%	77.7% (active)
Cc1ccccc1CN(C)CCCO	4.1%	-13%	-16.8%	-16.1%	-3.85%	1.05%
CC(=O)OCC1OC(OC(C)=O)C(N(C)C(C)=O)C(OC(C)=O)C1OC(C)=O (configuration not stated)	32.8%	18.6%	26.8%	20.6%	-0.55%	35.6%
CC1=C(C(=O)NNC(=O)CC#N)CC(C(=O)NNC(=O)CC#N)=C(C)N1	-27.7%	-43.8%	-20.8%	-24.6%	-27.4%	-0.05%
CC(C)=C1C2C=CC1C(CO)C2CO (configuration not stated)	9.8%	-4.4%	-3.95%	-64%	2.2%	10.8%
C[C@H](N)C(O)/C=C/c1ccccc1 (some centres not stated)	5.1%	-9.05%	-0.7%	-2.55%	-0.3%	-7.05%
CN(CCO)c1nc2c(c(=O)[nH]1)CCC2	-3.55%	-21.8%	-43%	-5.25%	-19.4%	-21.8%
O=C(CC(C(=O)O)S(=O)(=O)O)Nc1ccc(S(=O)(=O)c2ccc(NC(=O)CC(C(=O)O)S(=O)(=O)O)cc2)cc1 (configuration not stated)	2.45%	4.55%	2.55%	-5.55%	-7.9%	-11.3%
COC(=O)CCC(=O)Nc1cc(Cl)ccc1Cl	-2.35%	-16.1%	-0.35%	6.45%	-4.15%	6.3%
Cc1ccc(C2(C)NC(=S)N(NC(N)=S)C2=S)cc1 (configuration not stated)	32.3%	19.8%	7.15%	3.25%	4.65%	21.8%
C=CCC(C(=O)NC(N)=O)c1ccccc1 (configuration not stated)	3.9%	-7.65%	-11.3%	19.5%	8.05%	0.35%
CC1=C(C(=O)NCc2ccccc2)C(c2ccc([N+](=O)[O-])cc2)C(C(=O)NCc2ccccc2)=C(C)N1	-10.6%	-15.2%	1.5%	4.4%	-4.8%	-23.8%
CC(C)OC(=O)c1cccnc1	16.5%	2.2%	7.05%	-39%	-1.35%	-2.45%
CC(C)(C)C1CCC2c3c([nH]c4ccccc34)C3C(=O)N(c4cc(Cl)ccc4Cl)C(=O)C3C2C1 (configuration not stated)	18%	0.75%	-4.05%	5.4%	6.3%	0.9%
COC(=O)c1cc(-c2ccccc2)c2c(=O)n(-c3ccccc3)[nH]c2n1	13.7%	7.35%	20.5%	-10.3%	-4.55%	4.85%
CCOC(=O)C(=O)Nc1cccc(NC(=O)C(=O)OCC)n1	2.5%	-21.6%	-19.1%	4.4%	-13.8%	-6.05%
COc1ccc(OC)c(NC(=O)c2ccccc2Cl)c1	-4.85%	-1.95%	16.7%	-13%	48.2%	-16.8%
C#CC(C)(C)OCC(O)CCl (configuration not stated)	1.85%	5.65%	1.65%	-28.8%	-15.4%	2.45%
O=S(=O)(Cl)c1c(F)c(F)c(F)c(F)c1F	-31.3%	-41.1%	-19.9%	24.1%	-0.25%	-21.4%
COC(=O)[C@H](Cc1ccccc1)NP(=O)(OCCC#N)OCC1OC(n2cc(C)c(=O)[nH]c2=O)CC1N=[N+]=[N-] (some centres not stated)	0.95%	-13.1%	-19.3%	-20%	-19.9%	-35.8%
Cc1ccc(OC(=O)c2ccccc2)cc1CC(Cl)(Cl)Cl	-0.75%	-6%	-9.3%	-19.3%	2.8%	-14.3%
Cc1ccc(C(C)C)c(OC2OC(C(=O)O)C(O)C(O)C2O)c1 (configuration not stated)	5.95%	13.9%	-9%	-33.7%	10.9%	-10.4%
CCC1=NC(C(F)(F)F)(C(F)(F)F)N=C(N2CCOCC2)O1	23.8%	6.15%	9.2%	14.4%	22.4%	2.2%
